About 7,900 targets were measured; listed, in parts, are those with a hit and a random draw of the rest. About 0.6% of all pairs of compound and target were hits.
Assays:
Test in all cases: log2 fold change, soluble protein after heating vs DMSO (PISA); higher = thermal stabilisation; K562 cells, 10 uM, 30 min; active = over 0.2 and 3.5 SD of the protein, either way, in both replicates (recomputed)
[1] = compound: COC1=CC=C(C=C1)CN2C=CC3=C2C=C(C=C3)C(=O)NO
Method in brief: (§1)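 Soluble protein was defined as the supernatant after 21,000xg for 90 min. It came from K562 cells at 2×10^6 cells/mL given 10 μM compound for 30 min, heated in aliquots for 3 min across 48°C-58°C, pooled, and extracted in PBS with 0.5% NP-40 at 4°C, and was quantified by TMTpro 16plex LC-MS/MS with equalised channel sums. Thermal stability against control samples, from duplicates, is reported as log2 fold change.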

filanesib = compound: CON(C)C(=O)N1N=C(c2cc(F)ccc2F)S[C@@]1(CCCN)c1ccccc1 [filanesib]
Method in brief: as §1

zotarolimus = compound: CO[C@H]1C[C@@H]2CC[C@@H](C)[C@@](O)(O2)C(=O)C(=O)N2CCCC[C@H]2C(=O)O[C@H]([C@H](C)C[C@@H]2CC[C@H](n3cnnn3)[C@H](OC)C2)CC(=O)[C@H](C)/C=C(\C)[C@@H](O)[C@@H](OC)C(=O)[C@H](C)C[C@H](C)/C=C/C=C/C=C/1C [zotarolimus]
Method in brief: as §1

idasanutlin = compound: COc1cc(C(=O)O)ccc1NC(=O)[C@@H]1N[C@@H](CC(C)(C)C)[C@](C#N)(c2ccc(Cl)cc2F)[C@H]1c1cccc(Cl)c1F [idasanutlin]
Method in brief: as §1

alisertib = compound: COc1cc(Nc2ncc3c(n2)-c2ccc(Cl)cc2C(c2c(F)cccc2OC)=NC3)ccc1C(=O)O [alisertib]
Method in brief: as §1

[2] = compound: COc1cc2nc(-c3cc(F)ccc3O)nc(N[C@@H]3CNC[C@H]3C(C)(C)O)c2cc1OC
Method in brief: as §1

gefitinib = compound: COc1cc2ncnc(Nc3ccc(F)c(Cl)c3)c2cc1OCCCN1CCOCC1 [gefitinib]
Method in brief: as §1

[3] = compound: COc1cccc2cc(-c3nc([C@H]4CC[C@H](C(=O)O)CC4)n4ncnc(N)c34)[nH]c12
Method in brief: as §1

lapatinib = compound: CS(=O)(=O)CCNCc1ccc(-c2ccc3ncnc(Nc4ccc(OCc5cccc(F)c5)c(Cl)c4)c3c2)o1 [lapatinib]
Method in brief: as §1

pictilisib = compound: CS(=O)(=O)N1CCN(Cc2cc3nc(-c4cccc5[nH]ncc45)nc(N4CCOCC4)c3s2)CC1 [pictilisib]
Method in brief: as §1

[4] = compound: CS(=O)(=O)c1ccc(-c2cnc(N)c(C(=O)Nc3ccccc3)n2)cc1
Method in brief: as §1

crizotinib = compound: C[C@@H](Oc1cc(-c2cnn(C3CCNCC3)c2)cnc1N)c1c(Cl)ccc(F)c1Cl [crizotinib]
Method in brief: as §1

[5] = compound: C[C@@H]1COCCN1C2=NC(=NC(=C2)C3(CC3)S(=O)(=O)C)C4=C5C=CNC5=CC=C4
Method in brief: as §1

[6] = compound: C[C@H](C1=CC=C(C=C1)C(=O)NC2=C3C=CNC3=NC=C2)N
Method in brief: as §1

duvelisib = compound: C[C@H](Nc1ncnc2nc[nH]c12)c1cc2cccc(Cl)c2c(=O)n1-c1ccccc1 [duvelisib]
Method in brief: as §1

gandotinib = compound: Cc1cc(Nc2cc(CN3CCOCC3)c3nc(C)c(Cc4ccc(Cl)cc4F)n3n2)n[nH]1 [gandotinib]
Method in brief: as §1

tozasertib = compound: Cc1cc(Nc2cc(N3CCN(C)CC3)nc(Sc3ccc(NC(=O)C4CC4)cc3)n2)n[nH]1 [tozasertib]
Method in brief: as §1

[7] = compound: Cc1cc(SCc2sc(-c3ccc(C(F)(F)F)cc3)nc2C)ccc1OCC(=O)O
Method in brief: as §1

doramapimod = compound: Cc1ccc(-n2nc(C(C)(C)C)cc2NC(=O)Nc2ccc(OCCN3CCOCC3)c3ccccc23)cc1 [doramapimod]
Method in brief: as §1

ispinesib = compound: Cc1ccc(C(=O)N(CCCN)[C@@H](c2nc3cc(Cl)ccc3c(=O)n2Cc2ccccc2)C(C)C)cc1 [ispinesib]
Method in brief: as §1

Measured: log2 fold change

SMARCE1 (UniProt Q969G3)
UniProt Q969G3, sequence (Q969G3 whole entry, looked up): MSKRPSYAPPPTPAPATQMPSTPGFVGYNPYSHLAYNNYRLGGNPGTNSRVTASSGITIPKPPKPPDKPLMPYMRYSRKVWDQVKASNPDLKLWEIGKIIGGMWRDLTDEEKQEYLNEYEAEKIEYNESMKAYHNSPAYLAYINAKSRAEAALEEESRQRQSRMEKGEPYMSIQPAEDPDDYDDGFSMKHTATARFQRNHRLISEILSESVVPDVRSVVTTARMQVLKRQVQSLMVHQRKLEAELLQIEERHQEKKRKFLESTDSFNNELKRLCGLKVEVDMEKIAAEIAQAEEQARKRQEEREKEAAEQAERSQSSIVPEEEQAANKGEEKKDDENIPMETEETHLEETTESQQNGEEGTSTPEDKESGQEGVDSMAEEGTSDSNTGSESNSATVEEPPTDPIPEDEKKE
inactive: [1] 0.035 | filanesib 0.058 | zotarolimus 0.052 | idasanutlin 0.013 | alisertib -0.21 | [2] -0.07 | gefitinib 0.066 | [3] 0.206 | lapatinib 0.038 | pictilisib -0.062 | [4] -0.088 | crizotinib 0.011 | [5] 0.048 | [6] 0.093 | duvelisib 0.014 | gandotinib -0.087 | tozasertib 0.091 | [7] 0.135 | doramapimod 0.052 | ispinesib 0.048

STXBP2 isoform 3 (UniProt Q15833)
inactive: [1] 0.021 | filanesib 0.001 | zotarolimus -0.043 | idasanutlin 0.043 | alisertib -0.034 | [2] 0.045 | gefitinib 0.043 | [3] -0.066 | lapatinib 0.007 | pictilisib -0.091 | [4] 0.049 | crizotinib -0.301 | [5] 0.022 | [6] 0.039 | duvelisib 0.019 | gandotinib -0.03 | tozasertib 0.03 | [7] 0.17 | doramapimod 0.152 | ispinesib -0.306

SNRPD3 (UniProt P62318)
inactive: [1] -0.169 | filanesib 0.152 | zotarolimus -0.051 | idasanutlin 0.025 | alisertib -0.132 | [2] 0.039 | gefitinib -0.019 | [3] 0.023 | lapatinib 0.028 | pictilisib 0.064 | [4] -0.102 | crizotinib 0.011 | [5] 0.036 | [6] 0.041 | duvelisib 0.039 | gandotinib 0.034 | tozasertib -0.035 | [7] -0.04 | doramapimod 0.055 | ispinesib 0.006

SRRM2 (UniProt Q9UQ35)
UniProt Q9UQ35, sequence (Q9UQ35 whole entry, looked up): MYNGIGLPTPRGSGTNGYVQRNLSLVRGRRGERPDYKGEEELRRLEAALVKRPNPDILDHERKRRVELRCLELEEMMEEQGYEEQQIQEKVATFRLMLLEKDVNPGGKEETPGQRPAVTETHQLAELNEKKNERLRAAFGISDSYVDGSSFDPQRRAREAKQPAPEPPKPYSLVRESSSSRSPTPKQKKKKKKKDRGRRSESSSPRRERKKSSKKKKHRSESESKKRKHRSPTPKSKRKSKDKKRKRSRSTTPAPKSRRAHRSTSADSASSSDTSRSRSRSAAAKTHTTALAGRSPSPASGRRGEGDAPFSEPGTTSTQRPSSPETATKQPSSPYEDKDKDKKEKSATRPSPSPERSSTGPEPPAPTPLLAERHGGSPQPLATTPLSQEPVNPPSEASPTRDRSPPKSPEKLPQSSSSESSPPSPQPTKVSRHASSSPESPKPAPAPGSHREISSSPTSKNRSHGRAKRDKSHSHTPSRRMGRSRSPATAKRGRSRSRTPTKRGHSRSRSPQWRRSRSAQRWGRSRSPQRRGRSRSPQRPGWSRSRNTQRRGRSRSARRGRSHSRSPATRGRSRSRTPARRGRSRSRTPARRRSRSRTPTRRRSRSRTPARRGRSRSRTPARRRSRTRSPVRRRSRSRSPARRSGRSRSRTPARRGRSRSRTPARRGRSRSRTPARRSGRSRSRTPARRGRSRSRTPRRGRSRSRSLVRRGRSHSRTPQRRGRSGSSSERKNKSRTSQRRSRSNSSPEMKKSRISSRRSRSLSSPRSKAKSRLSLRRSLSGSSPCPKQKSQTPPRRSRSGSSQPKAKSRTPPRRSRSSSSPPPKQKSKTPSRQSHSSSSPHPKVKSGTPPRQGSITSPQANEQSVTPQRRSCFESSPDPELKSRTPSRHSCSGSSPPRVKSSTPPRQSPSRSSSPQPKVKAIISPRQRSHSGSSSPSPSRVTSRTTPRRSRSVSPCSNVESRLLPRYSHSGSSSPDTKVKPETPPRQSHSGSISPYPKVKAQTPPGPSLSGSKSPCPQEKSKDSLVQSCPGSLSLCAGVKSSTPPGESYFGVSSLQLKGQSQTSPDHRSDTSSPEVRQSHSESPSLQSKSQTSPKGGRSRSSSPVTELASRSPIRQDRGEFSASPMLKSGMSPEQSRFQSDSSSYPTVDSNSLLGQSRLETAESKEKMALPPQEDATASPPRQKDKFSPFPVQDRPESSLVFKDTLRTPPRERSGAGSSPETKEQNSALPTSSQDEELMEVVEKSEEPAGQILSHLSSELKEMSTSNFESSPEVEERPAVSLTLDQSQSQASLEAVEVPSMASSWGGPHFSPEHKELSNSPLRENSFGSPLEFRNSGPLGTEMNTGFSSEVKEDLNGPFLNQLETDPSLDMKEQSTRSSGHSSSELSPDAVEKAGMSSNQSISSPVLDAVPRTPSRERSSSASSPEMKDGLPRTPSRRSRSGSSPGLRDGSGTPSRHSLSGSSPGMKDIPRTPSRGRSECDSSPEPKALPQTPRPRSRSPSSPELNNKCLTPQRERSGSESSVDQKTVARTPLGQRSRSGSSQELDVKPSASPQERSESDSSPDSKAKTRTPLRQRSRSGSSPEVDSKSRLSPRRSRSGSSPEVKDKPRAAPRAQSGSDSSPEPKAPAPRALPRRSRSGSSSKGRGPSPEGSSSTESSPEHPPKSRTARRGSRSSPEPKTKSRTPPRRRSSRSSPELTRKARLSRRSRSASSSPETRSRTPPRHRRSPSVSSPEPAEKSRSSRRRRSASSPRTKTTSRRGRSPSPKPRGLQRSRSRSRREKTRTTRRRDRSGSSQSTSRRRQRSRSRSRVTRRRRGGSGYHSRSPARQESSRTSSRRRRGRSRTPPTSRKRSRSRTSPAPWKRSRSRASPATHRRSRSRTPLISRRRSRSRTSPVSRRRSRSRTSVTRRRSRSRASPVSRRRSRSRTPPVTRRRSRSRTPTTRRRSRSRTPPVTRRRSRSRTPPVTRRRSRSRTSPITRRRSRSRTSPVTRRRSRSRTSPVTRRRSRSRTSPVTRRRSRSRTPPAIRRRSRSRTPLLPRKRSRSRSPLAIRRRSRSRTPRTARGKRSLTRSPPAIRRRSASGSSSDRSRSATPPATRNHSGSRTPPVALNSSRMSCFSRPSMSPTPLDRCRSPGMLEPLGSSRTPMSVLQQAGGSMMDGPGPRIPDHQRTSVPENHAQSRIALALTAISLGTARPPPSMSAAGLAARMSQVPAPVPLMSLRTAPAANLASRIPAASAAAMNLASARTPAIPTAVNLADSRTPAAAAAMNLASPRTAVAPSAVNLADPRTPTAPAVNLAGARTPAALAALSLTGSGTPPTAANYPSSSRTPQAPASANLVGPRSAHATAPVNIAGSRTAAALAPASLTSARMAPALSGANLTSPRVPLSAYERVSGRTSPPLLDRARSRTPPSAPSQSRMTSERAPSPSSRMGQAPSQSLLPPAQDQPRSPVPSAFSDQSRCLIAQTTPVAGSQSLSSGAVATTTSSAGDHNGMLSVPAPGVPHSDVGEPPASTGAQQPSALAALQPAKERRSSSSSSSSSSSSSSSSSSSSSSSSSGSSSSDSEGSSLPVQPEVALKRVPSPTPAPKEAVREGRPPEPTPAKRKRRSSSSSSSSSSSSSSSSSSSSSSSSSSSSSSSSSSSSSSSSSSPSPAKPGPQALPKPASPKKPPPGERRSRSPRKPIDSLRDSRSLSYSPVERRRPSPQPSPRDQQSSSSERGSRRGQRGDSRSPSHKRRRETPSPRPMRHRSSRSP
inactive: [1] 0.018 | filanesib 0.097 | zotarolimus 0.05 | idasanutlin 0.166 | alisertib -0.121 | [2] -0.293 | gefitinib 0.018 | [3] 0.028 | lapatinib 0.01 | pictilisib 0.117 | [4] -0.048 | crizotinib -0.246 | [5] 0.021 | [6] -0.255 | duvelisib -0.044 | gandotinib -0.13 | tozasertib 0.013 | [7] 0.012 | doramapimod 0.044 | ispinesib -0.131

SRP72 (UniProt O76094)
inactive: [1] 0.003 | filanesib 0.075 | zotarolimus 0.048 | idasanutlin -0.045 | alisertib -0.131 | [2] 0.023 | gefitinib 0.007 | [3] -0.235 | lapatinib -0.043 | pictilisib 0 | [4] 0.021 | crizotinib -0.121 | [5] -0.017 | [6] 0.167 | duvelisib -0.004 | gandotinib -0.08 | tozasertib 0.068 | [7] 0.154 | doramapimod 0.051 | ispinesib -0.185

SNRNP40 (UniProt Q96DI7)
inactive: [1] -0.039 | filanesib 0.08 | zotarolimus -0.015 | idasanutlin 0.007 | alisertib -0.054 | [2] 0.191 | gefitinib -0.052 | [3] 0.025 | lapatinib 0.02 | [4] 0.033 | crizotinib 0.116 | [5] 0.14 | [6] 0.023 | duvelisib -0.015 | gandotinib 0.22 | tozasertib 0.019 | [7] -0.059 | doramapimod 0.071 | ispinesib 0.077
active: pictilisib 0.295

SRSF4 (UniProt Q08170)
inactive: [1] -0.085 | filanesib 0.234 | zotarolimus 0.053 | idasanutlin 0.207 | alisertib -0.137 | [2] -0.04 | gefitinib -0.014 | [3] -0.089 | lapatinib 0.137 | pictilisib -0.007 | [4] -0.055 | crizotinib 0.011 | [5] -0.248 | [6] 0 | duvelisib -0.064 | gandotinib 0.077 | tozasertib 0.071 | [7] 0.031 | doramapimod 0.073 | ispinesib -0.021

SLIRP (UniProt Q9GZT3)
inactive: [1] 0.088 | zotarolimus -0.054 | idasanutlin 0.041 | alisertib -0.08 | gefitinib 0.041 | [3] 0.023 | lapatinib -0.042 | pictilisib -0.15 | [4] -0.046 | crizotinib -0.267 | [5] -0.202 | [6] 0.058 | duvelisib 0.029 | gandotinib 0.162 | tozasertib -0.075 | [7] 0.146 | doramapimod -0.045 | ispinesib -0.149
active: filanesib -0.429 | [2] -0.648

SLC25A42 (UniProt Q86VD7)
inactive: filanesib -0.011 | zotarolimus 0.058 | idasanutlin 0.047 | alisertib 0.012 | [2] -0.029 | gefitinib 0.063 | [3] 0.043 | lapatinib 0.084 | pictilisib -0.003 | [4] -0.054 | crizotinib 0.028 | [5] 0.015 | [6] -0.055 | duvelisib 0.005 | gandotinib 0.09 | tozasertib -0.021 | [7] -0.003 | doramapimod -0.004 | ispinesib 0.054
active: [1] 0.241

THYN1 (UniProt Q9P016)
inactive: [1] -0.01 | filanesib -0.009 | zotarolimus 0.015 | idasanutlin -0.011 | alisertib -0.065 | [2] 0.035 | gefitinib 0.028 | [3] -0.007 | lapatinib -0.039 | pictilisib -0.032 | [4] -0.015 | crizotinib 0.061 | [5] 0.001 | [6] 0.011 | duvelisib 0.071 | gandotinib 0.021 | tozasertib -0.024 | [7] 0.087 | doramapimod -0.036 | ispinesib -0.002

SOAT1 (UniProt P35610)
UniProt P35610, sequence (P35610 whole entry, looked up): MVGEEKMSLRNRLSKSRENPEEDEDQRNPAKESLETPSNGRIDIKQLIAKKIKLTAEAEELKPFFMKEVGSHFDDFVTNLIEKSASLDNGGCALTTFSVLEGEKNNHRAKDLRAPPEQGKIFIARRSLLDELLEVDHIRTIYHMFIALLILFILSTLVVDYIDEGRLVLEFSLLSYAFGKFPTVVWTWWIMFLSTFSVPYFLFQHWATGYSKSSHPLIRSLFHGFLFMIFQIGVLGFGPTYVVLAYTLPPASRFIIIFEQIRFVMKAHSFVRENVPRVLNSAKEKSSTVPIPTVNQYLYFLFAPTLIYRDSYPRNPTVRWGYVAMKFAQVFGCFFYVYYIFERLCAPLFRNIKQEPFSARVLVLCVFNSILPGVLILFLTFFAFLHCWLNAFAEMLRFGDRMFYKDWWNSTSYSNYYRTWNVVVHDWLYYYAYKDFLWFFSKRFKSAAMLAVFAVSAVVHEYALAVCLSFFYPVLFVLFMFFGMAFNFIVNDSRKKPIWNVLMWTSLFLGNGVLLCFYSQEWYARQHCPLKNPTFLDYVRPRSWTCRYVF
inactive: [1] 0 | filanesib -0.1 | idasanutlin -0.184 | alisertib -0.02 | [2] -0.118 | gefitinib 0.137 | [3] 0.045 | lapatinib 0.068 | pictilisib 0.067 | [4] 0.066 | crizotinib 0.139 | [5] 0.094 | [6] -0.018 | duvelisib 0.069 | gandotinib 0.079 | tozasertib -0.021 | [7] -0.026 | ispinesib 0.158
active: zotarolimus 0.363 | doramapimod 0.448

SLC27A4 (UniProt Q6P1M0)
inactive: [1] 0.134 | filanesib 0.038 | zotarolimus 0.056 | idasanutlin -0.084 | alisertib -0.001 | [2] 0.032 | gefitinib 0.033 | [3] -0.022 | lapatinib 0.055 | pictilisib -0.078 | [4] -0.008 | crizotinib 0.069 | [5] 0.059 | [6] -0.015 | duvelisib 0.082 | gandotinib 0.122 | tozasertib 0.001 | [7] 0.123 | doramapimod 0 | ispinesib -0.103

SPAG9 (UniProt O60271)
UniProt O60271, sequence (O60271 whole entry, looked up): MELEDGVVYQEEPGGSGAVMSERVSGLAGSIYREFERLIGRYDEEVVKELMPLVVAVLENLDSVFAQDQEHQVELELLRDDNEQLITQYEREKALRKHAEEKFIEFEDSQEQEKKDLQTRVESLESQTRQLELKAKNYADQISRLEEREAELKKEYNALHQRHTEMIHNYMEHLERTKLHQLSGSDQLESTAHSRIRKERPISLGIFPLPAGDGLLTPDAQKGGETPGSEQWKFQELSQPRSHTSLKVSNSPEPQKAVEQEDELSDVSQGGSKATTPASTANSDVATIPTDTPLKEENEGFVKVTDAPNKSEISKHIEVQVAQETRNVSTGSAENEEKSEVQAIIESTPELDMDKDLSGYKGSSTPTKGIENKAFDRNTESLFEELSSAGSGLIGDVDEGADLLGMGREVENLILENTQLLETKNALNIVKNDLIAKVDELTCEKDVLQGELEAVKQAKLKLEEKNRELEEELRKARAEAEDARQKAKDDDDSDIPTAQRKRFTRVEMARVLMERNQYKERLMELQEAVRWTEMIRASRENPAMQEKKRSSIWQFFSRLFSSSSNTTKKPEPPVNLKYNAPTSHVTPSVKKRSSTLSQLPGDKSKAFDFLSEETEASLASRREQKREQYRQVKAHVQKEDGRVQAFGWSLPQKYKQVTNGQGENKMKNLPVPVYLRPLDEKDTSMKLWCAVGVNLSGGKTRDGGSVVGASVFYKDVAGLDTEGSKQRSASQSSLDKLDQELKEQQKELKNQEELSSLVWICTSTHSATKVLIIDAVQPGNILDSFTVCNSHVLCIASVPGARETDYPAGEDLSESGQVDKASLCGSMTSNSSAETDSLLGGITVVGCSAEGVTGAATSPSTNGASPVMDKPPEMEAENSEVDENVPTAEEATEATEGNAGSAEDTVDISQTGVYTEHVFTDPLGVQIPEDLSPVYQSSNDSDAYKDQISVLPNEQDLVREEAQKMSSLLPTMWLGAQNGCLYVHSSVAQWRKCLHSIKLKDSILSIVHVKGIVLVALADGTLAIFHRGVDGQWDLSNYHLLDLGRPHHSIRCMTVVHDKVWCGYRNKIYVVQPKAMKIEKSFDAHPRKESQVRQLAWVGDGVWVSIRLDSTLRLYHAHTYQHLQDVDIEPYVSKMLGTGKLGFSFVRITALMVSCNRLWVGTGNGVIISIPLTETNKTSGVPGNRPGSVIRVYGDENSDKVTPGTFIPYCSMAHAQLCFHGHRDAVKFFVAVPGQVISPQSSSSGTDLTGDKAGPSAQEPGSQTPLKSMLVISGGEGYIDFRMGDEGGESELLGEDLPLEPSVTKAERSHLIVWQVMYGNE
inactive: [1] 0.005 | filanesib -0.041 | zotarolimus -0.011 | idasanutlin 0 | alisertib -0.034 | [2] -0.034 | gefitinib -0.01 | [3] -0.031 | lapatinib -0.026 | pictilisib 0.041 | [4] 0.046 | crizotinib -0.056 | [5] -0.002 | [6] 0.065 | duvelisib -0.017 | gandotinib -0.034 | tozasertib 0.049 | [7] 0.012 | doramapimod 0.023 | ispinesib -0.188

SPAST (UniProt Q9UBP0)
inactive: [1] 0.03 | filanesib -0.028 | zotarolimus -0.006 | idasanutlin -0.038 | alisertib -0.1 | [2] 0.096 | gefitinib -0.019 | [3] -0.042 | lapatinib -0.019 | pictilisib -0.041 | [4] 0.002 | crizotinib -0.074 | [5] 0.043 | [6] 0.001 | duvelisib 0.069 | gandotinib -0.025 | tozasertib -0.01 | [7] 0.15 | doramapimod -0.078 | ispinesib -0.001

SMAP (UniProt O00193)
inactive: [1] -0.046 | filanesib -0.154 | zotarolimus -0.018 | idasanutlin 0.005 | alisertib -0.01 | [2] 0.02 | gefitinib 0.033 | [3] 0.051 | lapatinib -0.013 | pictilisib -0.016 | [4] 0.004 | crizotinib -0.06 | [5] -0.01 | [6] -0.082 | duvelisib 0.017 | gandotinib -0.032 | tozasertib 0 | [7] -0.03 | doramapimod 0.023 | ispinesib -0.015

Reference: the supplement of paper PMC10849652
